What is called AC50 is the concentration giving half of the maximal activity seen.

Structures are written as SMILES. Results filed as inconclusive are left out. The source made the active and inactive calls. Rule for the calls, unless noted: active = hit-call score of the fitted dose curve at least 0.9, where 1 is the maximum; inactive = score below 0.9.

The nature of assay [1]: BSK_4H_Eotaxin3: BioMAP Diversity Plus: 4H Assay for Eotaxin 3 Biomarker Activity (AID 2283000).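 For outcome: CCL26 protein level quantified by ELISA in parallel with SRB cytotoxicity check.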 To be noted: primary human endothelial cells (HUVEC); actives raise or lower the signal. The essentials:
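ELISA quantitation of CCL26 (Eotaxin-3) protein from chemically dosed human vascular endothelial cells at 24 h; increases and decreases both scored relative to DMSO-treated baseline.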

For assay [2], the target named is human Peroxisome Proliferator-activated Receptor alpha (PPARa), PPARA (gene 5465) (UniProt Q07869). Nature of the assay: ATG_PPARa_TRANS: Attagene TRANS-FACTORIAL HepG2 Assay for human Peroxisome Proliferator-activated Receptor alpha (PPARa) (AID 2283001; active = hit-call score of the fitted dose curve at least 0.9, where 1 is the maximum). In short, it runs like this:
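HepG2 cells transiently transfected with multiplexed GAL4-UAS reporter units and chimeric NR-Gal4 constructs were dosed for 24 h. Reporter mRNA was measured by RT-PCR with fluorescent labelling and capillary electrophoresis; gain of signal fitted against DMSO.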

Read-out in assay [3]: Intercellular Adhesion Molecule 1 (ICAM1), ICAM1 (gene 3383)
Nature of the assay: BSK_3C_ICAM1: BioMAP Diversity Plus: 3C Assay for Intercellular Adhesion Molecule 1 (ICAM1) Biomarker Activity (AID 2283003). As to conditions: primary human endothelial cells (HUVEC); actives raise or lower the signal. The essentials:
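Human vascular endothelial primary cells, 3C conditions, 24 h treatment. ICAM-1 by ELISA.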

Assay [4] can be described thus: BSK_3C_Proliferation: Cell Proliferation Assessment in the BioMAP Diversity Plus: 3C Assay (AID 2283006).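 For AC50: potency may reflect either rise or fall in cell number versus DMSO.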 As to conditions: primary human endothelial cells (HUVEC). The essentials:
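Proliferation of human vascular endothelial primary cells after 48 h dosing, quantified as SRB-stained protein at 560 nm relative to DMSO.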

Assay [5] deals with Peroxisome proliferator-activated receptor gamma (Homo sapiens) (UniProt P37231). Nature of the assay: ATG_PPARg_TRANS: Attagene TRANS-FACTORIAL HepG2 Assay for human Peroxisome Proliferator-activated Receptor-gamma (PPARg) (AID 2283007; active = hit-call score of the fitted dose curve at least 0.9, where 1 is the maximum). The essentials: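 Twenty-four hours after chemical dosing of transiently transfected HepG2 cells, isolated RNA was converted to cDNA, reporter sequences amplified and 6-FAM-labelled, then HpaI-digested and analysed by capillary electrophoresis. Signal increase against DMSO was fitted.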

Assay [6] deals with Nuclear receptor subfamily 1 group I member 2 (Homo sapiens) (UniProt O75469). Briefly: ATG_PXR_TRANS: Attagene TRANS-FACTORIAL HepG2 Assay for human Pregnane X Receptor (PXR) (AID 2283008; active = hit-call score of the fitted dose curve at least 0.9, where 1 is the maximum). In short, it runs like this:
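HepG2 cells transiently transfected with multiple reporter units, here a PXR-GAL4 chimera driving a GAL4-UAS reporter; 24 h compound exposure. Reporter mRNA measured by RT-PCR, FAM labelling and capillary electrophoresis; gain of signal fitted against DMSO baseline.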

Assay [7] deals with human Retinoic Acid Receptor gamma (RARg), RARG (gene 5916) (UniProt P13631). Nature of the assay: ATG_RARg_TRANS: Attagene TRANS-FACTORIAL HepG2 Assay for human Retinoic Acid Receptor gamma (RARg) (AID 2283009; active = hit-call score of the fitted dose curve at least 0.9, where 1 is the maximum;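 for AC50: AC50 is for reporter induction above DMSO meaning RARg activation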). The essentials: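 HepG2, RARg-GAL4 TRANS system, 24 h exposure; reporter mRNA by RT-PCR + CE fluorescence; increase over DMSO.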
Assay [8] deals with human RAR-related Orphan Receptor beta (RORb), RORB (gene 6096) (UniProt Q92753). Briefly: ATG_RORb_TRANS: Attagene TRANS-FACTORIAL HepG2 Assay for human RAR-related Orphan Receptor beta (RORb) (AID 2283010; active = hit-call score of the fitted dose curve at least 0.9, where 1 is the maximum). The essentials:
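In this TRANS-format test, human HepG2 cells express chimeric NR-Gal4 fusion proteins driving GAL4-UAS reporters. After 24 h dosing, reporter transcripts are measured by fluorescent RT-PCR/capillary electrophoresis, with DMSO as negative control.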

In assay [9] the target is Retinoic acid receptor RXR-alpha (Homo sapiens) (UniProt P19793). Nature of the assay: ATG_RXRa_TRANS: Attagene TRANS-FACTORIAL HepG2 Assay for human Retinoid X Receptor alpha (RXRa) (AID 2283012; active = hit-call score of the fitted dose curve at least 0.9, where 1 is the maximum). In short, it runs like this:
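Cells (HepG2) carried transiently transfected GAL4-responsive reporter units. Following a 24 h chemical incubation, reporter mRNA induction was read via RT-PCR fragment analysis; DMSO served as negative control and baseline.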

For assay [10], the target named is human Retinoid X Receptor beta (RXRb), RXRB (gene 6257) (UniProt P28702). Nature of the assay: ATG_RXRb_TRANS: Attagene TRANS-FACTORIAL HepG2 Assay for human Retinoid X Receptor beta (RXRb) (AID 2283013; active = hit-call score of the fitted dose curve at least 0.9, where 1 is the maximum). The essentials: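 Multiplexed TRANS reporter assay in HepG2; 24 h dosing; reporter mRNA by RT-PCR/CE fluorescence; gain-of-signal relative to DMSO.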
Read-out in assay [11]: Interleukin-1 alpha (IL1a), IL1A (gene 3552)
Nature of the assay: BSK_BE3C_IL1a: BioMAP Diversity Plus: BE3C Assay for Interleukin-1 alpha (IL1a) Biomarker Activity (AID 2283016). To be noted: primary human bronchial epithelial cells; actives raise or lower the signal. The essentials: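 Cultures of primary human bronchial epithelial cells receive test chemical. After 24 h, IL-1a is quantified by ELISA, while parallel wells are fixed in TCA and SRB-stained for total protein. Changes in either direction are fitted relative to DMSO.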

Read-out in assay [12]: Monocyte Chemoattractant Protein-1 (MCP1), CCL2 (gene 6347)
Briefly: BSK_3C_MCP1: BioMAP Diversity Plus: 3C Assay for Monocyte Chemoattractant Protein-1 (MCP1) Biomarker Activity (AID 2283017). As to conditions: primary human endothelial cells (HUVEC); actives raise or lower the signal. In short, it runs like this:
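Using human vascular primary endothelium, researchers measured MCP-1 by ELISA 24 h after treatment, with DMSO serving as negative control for bidirectional fitting.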

Read-out in assay [13]: Monocyte Chemoattractant Protein-1 (MCP1), CCL2 (gene 6347)
Briefly: BSK_4H_MCP1: BioMAP Diversity Plus: 4H Assay for Monocyte Chemoattractant Protein-1 (MCP1) Biomarker Activity (AID 2283018). To be noted: primary human endothelial cells (HUVEC); actives raise or lower the signal. The essentials:
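Readout: MCP-1 ELISA on compound-treated HUVEC, sampled 24 h post-dosing. Baseline and negative control DMSO; bidirectional fit. Overt toxicity checked alongside by sulforhodamine B protein staining at time of biomarker measurement.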

Read-out in assay [14]: Human Leukocyte Antigen - DR isotype (HLADR), HLA-DRA (gene 3122)
Briefly: BSK_3C_HLADR: BioMAP Diversity Plus: 3C Assay for Human Leukocyte Antigen - DR isotype (HLADR) Biomarker Activity (AID 2283019).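 For outcome: ELISA of cell-surface HLA-DR on HUVEC 24 h after dosing.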 To be noted: primary human endothelial cells (HUVEC); actives raise or lower the signal. In short, it runs like this: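 Compound added to primary HUVEC cultures, 24 h incubation, then HLA-DR determined by ELISA; endpoint derived by bidirectional fitting relative to DMSO negative control.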

Read-out in assay [15]: Interleukin-8 (IL8), CXCL8 (gene 3576)
Briefly: BSK_3C_IL8: BioMAP Diversity Plus: 3C Assay for Interleukin-8 (IL8) Biomarker Activity (AID 2283020). To be noted: primary human endothelial cells (HUVEC); actives raise or lower the signal. In short, it runs like this:
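Human vascular endothelial cells (umbilical vein) in the 3C system; IL-8 level detected by ELISA at 24 h post-dose, with DMSO as baseline.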

For assay [16], the target named is human Thyroid Receptor alpha (THRa1), THRA (gene 7067) (UniProt P10827). Nature of the assay: ATG_THRa1_TRANS: Attagene TRANS-FACTORIAL HepG2 Assay for human Thyroid Receptor alpha (THRa1) (AID 2283014; active = hit-call score of the fitted dose curve at least 0.9, where 1 is the maximum). In short, it runs like this: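 Measured here is mRNA from a GAL4-UAS reporter in transfected HepG2 cells carrying a Gal4-fused receptor, 24 h post-dose. DMSO served as negative control and baseline.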

Assay [17] has as its target human Peroxisome Proliferator-activated Receptor delta (PPARd), PPARD (gene 5467) (UniProt Q03181). Nature of the assay: ATG_PPARd_TRANS: Attagene TRANS-FACTORIAL HepG2 Assay for human Peroxisome Proliferator-activated Receptor delta (PPARd) (AID 2283002; active = hit-call score of the fitted dose curve at least 0.9, where 1 is the maximum). The essentials:
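HepG2 cells transiently transfected with multiplexed GAL4-UAS reporter units and exogenous chimeric NR-Gal4 proteins; 24 h compound exposure. Reporter mRNA measured by RT-PCR, 6-FAM labelling, HpaI digestion and capillary electrophoresis; gain of signal versus DMSO.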

For assay [18], the target named is human RAR-related Orphan Receptor gamma (RORg), RORC (gene 6097) (UniProt P51449). Briefly: ATG_RORg_TRANS: Attagene TRANS-FACTORIAL HepG2 Assay for human RAR-related Orphan Receptor gamma (RORg) (AID 2283011; active = hit-call score of the fitted dose curve at least 0.9, where 1 is the maximum). The essentials:
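Chimeric RORg-Gal4 transactivation in transfected HepG2; 24 h exposure; RT-PCR/capillary electrophoresis readout of reporter mRNA, DMSO baseline.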

Assay [19] deals with Retinoic acid receptor alpha (Homo sapiens) (UniProt P10276). Nature of the assay: ATG_RARa_TRANS: Attagene TRANS-FACTORIAL HepG2 Assay for human Retinoic Acid Receptor alpha (RARa) (AID 2283005; active = hit-call score of the fitted dose curve at least 0.9, where 1 is the maximum). The essentials:
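HepG2 cells transiently transfected with multiple reporter units expressing chimeric RARα-GAL4 fusion, with GAL4-UAS-driven reporters. After 24 h compound exposure, reporter mRNA induction quantified by RT-PCR and capillary electrophoresis with fluorescent labeling; gain-of-signal fitted relative to DMSO control.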

Sequence of human RAR-related Orphan Receptor gamma (RORg), RORC (gene 6097) (P51449 whole entry, looked up, the tested form may be a part): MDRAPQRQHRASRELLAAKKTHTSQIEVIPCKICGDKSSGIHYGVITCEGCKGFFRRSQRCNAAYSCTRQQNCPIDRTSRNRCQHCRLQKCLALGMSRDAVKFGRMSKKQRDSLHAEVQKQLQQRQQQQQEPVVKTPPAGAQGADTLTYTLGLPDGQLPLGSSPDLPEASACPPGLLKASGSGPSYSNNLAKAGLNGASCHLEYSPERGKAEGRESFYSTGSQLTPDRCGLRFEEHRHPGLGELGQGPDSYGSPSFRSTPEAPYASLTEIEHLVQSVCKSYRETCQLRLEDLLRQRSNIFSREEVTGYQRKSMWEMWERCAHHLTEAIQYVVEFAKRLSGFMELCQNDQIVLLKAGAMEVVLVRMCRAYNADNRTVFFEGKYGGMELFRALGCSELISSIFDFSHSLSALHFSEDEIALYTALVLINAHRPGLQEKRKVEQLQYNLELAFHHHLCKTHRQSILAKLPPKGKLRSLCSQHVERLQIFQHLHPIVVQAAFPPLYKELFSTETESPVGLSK
Sequence of Nuclear receptor subfamily 1 group I member 2 (Homo sapiens) (O75469 whole entry, looked up, the tested form may be a part): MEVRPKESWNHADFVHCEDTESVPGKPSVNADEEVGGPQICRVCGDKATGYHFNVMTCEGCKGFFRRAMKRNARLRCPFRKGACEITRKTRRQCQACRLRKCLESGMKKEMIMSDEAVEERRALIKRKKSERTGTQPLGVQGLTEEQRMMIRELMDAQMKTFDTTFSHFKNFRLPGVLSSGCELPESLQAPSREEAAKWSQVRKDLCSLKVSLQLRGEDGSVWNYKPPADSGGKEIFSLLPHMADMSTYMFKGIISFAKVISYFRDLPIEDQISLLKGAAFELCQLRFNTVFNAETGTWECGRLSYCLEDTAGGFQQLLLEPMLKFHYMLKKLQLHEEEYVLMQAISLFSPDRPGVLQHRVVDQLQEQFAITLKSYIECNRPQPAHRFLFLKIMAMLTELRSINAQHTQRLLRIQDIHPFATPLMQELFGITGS
Sequence of human Retinoid X Receptor beta (RXRb), RXRB (gene 6257) (P28702 whole entry, looked up): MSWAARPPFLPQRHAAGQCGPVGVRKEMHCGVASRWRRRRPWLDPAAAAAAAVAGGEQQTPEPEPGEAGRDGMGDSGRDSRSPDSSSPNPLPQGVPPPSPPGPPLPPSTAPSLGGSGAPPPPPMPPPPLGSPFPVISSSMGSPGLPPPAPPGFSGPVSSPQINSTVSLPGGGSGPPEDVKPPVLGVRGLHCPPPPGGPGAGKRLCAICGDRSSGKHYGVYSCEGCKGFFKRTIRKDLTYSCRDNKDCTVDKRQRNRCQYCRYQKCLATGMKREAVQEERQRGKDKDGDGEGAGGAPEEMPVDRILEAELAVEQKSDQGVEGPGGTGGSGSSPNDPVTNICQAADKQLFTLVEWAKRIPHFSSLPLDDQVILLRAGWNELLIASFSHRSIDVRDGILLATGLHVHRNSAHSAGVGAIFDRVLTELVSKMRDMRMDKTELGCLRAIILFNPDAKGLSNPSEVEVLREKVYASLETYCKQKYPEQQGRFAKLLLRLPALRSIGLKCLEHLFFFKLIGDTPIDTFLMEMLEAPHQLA
Sequence of human Peroxisome Proliferator-activated Receptor alpha (PPARa), PPARA (gene 5465) (Q07869 whole entry, looked up, the tested form may be a part): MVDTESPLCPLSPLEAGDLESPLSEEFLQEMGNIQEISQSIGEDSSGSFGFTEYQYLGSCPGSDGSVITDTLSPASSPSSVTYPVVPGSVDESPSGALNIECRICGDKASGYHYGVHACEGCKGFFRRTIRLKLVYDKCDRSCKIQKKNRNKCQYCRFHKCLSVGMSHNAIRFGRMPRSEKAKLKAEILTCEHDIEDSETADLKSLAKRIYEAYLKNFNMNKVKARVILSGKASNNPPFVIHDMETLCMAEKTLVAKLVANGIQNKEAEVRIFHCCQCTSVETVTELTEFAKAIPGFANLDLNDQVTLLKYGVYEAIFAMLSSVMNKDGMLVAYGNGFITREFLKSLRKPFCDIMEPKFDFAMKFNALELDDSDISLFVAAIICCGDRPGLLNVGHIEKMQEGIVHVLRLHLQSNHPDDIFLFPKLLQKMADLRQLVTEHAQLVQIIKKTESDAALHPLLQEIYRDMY
Sequence of human Peroxisome Proliferator-activated Receptor delta (PPARd), PPARD (gene 5467) (Q03181 whole entry, looked up, the tested form may be a part): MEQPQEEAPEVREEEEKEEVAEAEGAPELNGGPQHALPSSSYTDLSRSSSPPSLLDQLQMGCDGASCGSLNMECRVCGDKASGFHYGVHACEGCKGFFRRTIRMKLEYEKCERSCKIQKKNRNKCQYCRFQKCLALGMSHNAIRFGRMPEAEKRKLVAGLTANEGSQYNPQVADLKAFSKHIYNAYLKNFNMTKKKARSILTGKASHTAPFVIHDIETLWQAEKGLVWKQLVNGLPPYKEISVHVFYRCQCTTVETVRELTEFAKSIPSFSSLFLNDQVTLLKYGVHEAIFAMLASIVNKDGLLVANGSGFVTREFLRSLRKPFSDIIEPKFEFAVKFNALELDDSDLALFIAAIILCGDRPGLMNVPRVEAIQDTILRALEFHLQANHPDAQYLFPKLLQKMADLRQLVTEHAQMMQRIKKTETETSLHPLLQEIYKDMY
Sequence of human RAR-related Orphan Receptor beta (RORb), RORB (gene 6096) (Q92753 whole entry, looked up, the tested form may be a part): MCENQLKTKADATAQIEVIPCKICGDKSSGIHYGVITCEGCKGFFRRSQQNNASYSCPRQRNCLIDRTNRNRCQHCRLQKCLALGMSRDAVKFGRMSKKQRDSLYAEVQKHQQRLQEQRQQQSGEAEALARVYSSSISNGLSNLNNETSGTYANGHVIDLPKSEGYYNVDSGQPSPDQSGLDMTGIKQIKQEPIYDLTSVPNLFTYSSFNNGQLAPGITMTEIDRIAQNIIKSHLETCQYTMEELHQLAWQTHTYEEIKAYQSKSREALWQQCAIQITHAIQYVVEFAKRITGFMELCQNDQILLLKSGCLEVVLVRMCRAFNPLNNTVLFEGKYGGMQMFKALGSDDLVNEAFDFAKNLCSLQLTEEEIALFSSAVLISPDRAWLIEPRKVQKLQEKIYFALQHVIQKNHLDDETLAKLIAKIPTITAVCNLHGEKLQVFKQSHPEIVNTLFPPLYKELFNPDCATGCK
Sequence of human Thyroid Receptor alpha (THRa1), THRA (gene 7067) (P10827 whole entry, looked up, the tested form may be a part): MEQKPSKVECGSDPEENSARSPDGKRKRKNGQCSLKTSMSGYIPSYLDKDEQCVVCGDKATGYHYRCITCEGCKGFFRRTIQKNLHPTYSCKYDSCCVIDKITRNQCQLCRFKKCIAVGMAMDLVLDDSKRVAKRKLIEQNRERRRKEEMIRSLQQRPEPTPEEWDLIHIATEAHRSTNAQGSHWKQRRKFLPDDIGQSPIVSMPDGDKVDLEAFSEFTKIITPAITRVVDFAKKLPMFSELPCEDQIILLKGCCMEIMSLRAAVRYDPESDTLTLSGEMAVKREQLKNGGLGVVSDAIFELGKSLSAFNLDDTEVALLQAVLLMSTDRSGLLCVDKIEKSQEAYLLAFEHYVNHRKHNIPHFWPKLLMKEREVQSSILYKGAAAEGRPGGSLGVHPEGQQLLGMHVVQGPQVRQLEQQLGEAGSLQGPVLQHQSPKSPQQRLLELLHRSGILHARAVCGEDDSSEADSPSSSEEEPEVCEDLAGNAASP
Sequence of human Retinoic Acid Receptor gamma (RARg), RARG (gene 5916) (P13631 whole entry, looked up, the tested form may be a part): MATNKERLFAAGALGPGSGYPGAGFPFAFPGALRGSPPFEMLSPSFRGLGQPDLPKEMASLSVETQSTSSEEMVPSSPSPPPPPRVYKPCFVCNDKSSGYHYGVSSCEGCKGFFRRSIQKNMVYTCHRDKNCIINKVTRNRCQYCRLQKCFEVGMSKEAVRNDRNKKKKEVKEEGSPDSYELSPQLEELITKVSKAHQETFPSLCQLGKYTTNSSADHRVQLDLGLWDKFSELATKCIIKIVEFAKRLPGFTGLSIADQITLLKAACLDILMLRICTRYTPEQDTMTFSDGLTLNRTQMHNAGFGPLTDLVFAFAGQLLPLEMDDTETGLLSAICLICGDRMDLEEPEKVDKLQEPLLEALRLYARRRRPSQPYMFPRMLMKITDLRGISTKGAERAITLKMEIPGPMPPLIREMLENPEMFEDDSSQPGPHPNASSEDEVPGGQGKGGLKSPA
Sequence of Peroxisome proliferator-activated receptor gamma (Homo sapiens) (P37231 whole entry, looked up): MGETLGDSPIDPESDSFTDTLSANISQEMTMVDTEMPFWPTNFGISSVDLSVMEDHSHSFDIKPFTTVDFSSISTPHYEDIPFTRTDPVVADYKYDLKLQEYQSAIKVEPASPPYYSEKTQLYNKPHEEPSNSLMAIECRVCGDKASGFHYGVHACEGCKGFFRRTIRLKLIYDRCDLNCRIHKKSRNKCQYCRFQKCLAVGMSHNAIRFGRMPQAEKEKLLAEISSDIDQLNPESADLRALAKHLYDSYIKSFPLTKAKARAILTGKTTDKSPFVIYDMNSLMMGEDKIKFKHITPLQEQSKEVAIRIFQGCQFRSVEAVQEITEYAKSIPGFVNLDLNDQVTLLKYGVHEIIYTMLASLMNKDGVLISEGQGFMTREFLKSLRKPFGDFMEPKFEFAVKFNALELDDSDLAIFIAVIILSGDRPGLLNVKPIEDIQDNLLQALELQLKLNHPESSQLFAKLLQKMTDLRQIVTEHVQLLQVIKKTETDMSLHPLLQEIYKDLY
Sequence of Retinoic acid receptor RXR-alpha (Homo sapiens) (P19793 whole entry, looked up, the tested form may be a part): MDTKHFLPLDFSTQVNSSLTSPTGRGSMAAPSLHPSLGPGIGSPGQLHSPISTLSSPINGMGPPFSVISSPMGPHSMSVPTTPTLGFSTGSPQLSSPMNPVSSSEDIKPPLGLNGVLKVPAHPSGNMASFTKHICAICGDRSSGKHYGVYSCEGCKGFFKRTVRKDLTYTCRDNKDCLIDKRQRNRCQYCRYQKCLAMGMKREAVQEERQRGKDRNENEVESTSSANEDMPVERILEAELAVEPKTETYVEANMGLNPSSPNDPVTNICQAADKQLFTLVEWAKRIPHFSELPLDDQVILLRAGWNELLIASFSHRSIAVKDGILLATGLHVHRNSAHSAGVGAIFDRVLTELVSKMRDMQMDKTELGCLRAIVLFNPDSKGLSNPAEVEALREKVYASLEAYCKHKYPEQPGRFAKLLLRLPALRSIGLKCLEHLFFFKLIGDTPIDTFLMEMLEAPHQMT

For the compound `CCCCCCCC1CCCC1=O` (stereo not drawn), the half-maximal activity concentration (AC50) was 31.9 µM (active) in assay [1]; 31.3 µM (active) in [3]; 36.8 µM (active) in assay [4]; 34.2 µM (active) in assay [6]; 34.1 µM (active) in assay [11]; 31.1 µM (active) in [12]. Further, the figures for the AC50 in assay [14] and in assay [15] were 31.6 µM (active) and 25.2 µM (active), respectively. Besides, the call in [2], in [5], in assay [7], in assay [8], in [9] and in [10] was inactive. For the same compound, the outcome in assay [13] was inactive.

With `c1ccc(Sc2ccccc2)cc1`, the AC50 is 30.7 µM (active) in assay [1]; 27.6 µM (active) in [4]; 100 µM (active) in [10]; 33.2 µM (active) in assay [11]; 29.1 µM (active) in [12]; 20 µM (active) in assay [13]. The values for the half-maximal activity concentration (AC50) in assay [14] and in [15] were 30.3 µM (active) and 20 µM (active), respectively. For the same compound, the call in [2], in assay [3], in assay [5], in [6], in assay [9] and in assay [16] was inactive.

For `CCCO[Si](OCCC)(OCCC)OCCC`, the result in [1], in [17], in assay [3], in [4], in assay [5] and in assay [6] was inactive. In addition, the compound was classed as inactive in [18], in assay [9], in [10], in [11], in assay [12] and in [13]. Also, the result in [14] and in assay [15] was inactive.

`CC(C)CCCC(C)(C)O`: the outcome in assay [1], in assay [17], in [3], in assay [4], in assay [6] and in [8] was inactive. Besides, the outcome in assay [18], in [9], in assay [10], in [11], in assay [12] and in assay [13] was inactive. Further, the outcome in [14] and in assay [15] was inactive.

In the case of `CC(C)(CO)CO`, the outcome in [1], in assay [17], in assay [3], in assay [4], in assay [18] and in [11] was inactive. Besides, the result in assay [12], in [13], in assay [14] and in assay [15] was inactive.

As for `CC(=O)CCC=C(C)CCC=C(C)C`, the figures for the AC50 in assay [1], in [5] and in assay [6] were 31.5 µM (active), 36.6 µM (active) and 4.33 µM (active), respectively. The call in [2], in assay [3], in assay [4], in assay [18], in assay [9] and in assay [10] was inactive. Further, the result in assay [16], in assay [11], in [12], in assay [13], in [14] and in [15] was inactive.

Consider `C=C1CC/C=C(\C)CC[C@@H]2[C@@H]1CC2(C)C`, for which the AC50 is 28.8 µM (active) in assay [1]; 35 µM (active) in assay [3]; 30 µM (active) in [4]; 19.8 µM (active) in assay [6]; 19.4 µM (active) in assay [10]; 31.5 µM (active) in assay [12]. Further, the half-maximal activity concentration (AC50) in [13] is 29.1 µM (active); in assay [14], 28.7 µM (active); in assay [15], 30.6 µM (active). Also, the outcome in assay [5], in [18], in assay [9], in [16] and in [11] was inactive.

Regarding `CCCCCCCCCCCCOC(C)=O`, the result in assay [2], in assay [17], in assay [19], in assay [5], in [6] and in assay [7] was inactive. The compound was called inactive in assay [8], in [18] and in assay [10].

For the compound `CN1CCc2cccc3c2[C@H]1Cc1ccc(O)c(O)c1-3`, the result in [2], in assay [17], in assay [19], in [6], in assay [9] and in assay [10] was inactive. Further, the AC50 is 12 µM (active) in [5] and 0.775 µM (active) in [7].

These data come from PubChem BioAssay (EPA / NIEHS).
